In experiment [1] the test system is Es-2. The experiment is described as follows: Primary qHTS to identify gynecologic anti-cancer compounds using libraries of approved drugs and bioactive compounds (AID 1345084). For activity change, negative = cytotoxicity: % is set by controls: 0 for no effect and ±100 for the full control effect. Note: nearly all actives have a fitted effect of over 55% in size. Note: potency is the fitted concentration of half-maximal effect. Particulars: Gynecologic cancer cell panel viability, ATPlite luminescence, 48 h; series mostly up to 57.5 µM. Summed up:
(§1)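 Measured: luminescence after ATPlite addition (15 min, RT). Exposure: 48 h, 37 C, 5% CO2.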
Background: Quantitative high-throughput screening tests each substance at several concentrations.

Experiment [2] deals with HeLa. Described as above. Particulars: Gynecologic cancer cell panel viability, ATPlite luminescence, 48 h; series mostly up to 57.5 µM. Summed up:
as §1
For orientation: Cellular ATP, detected with luciferase, serves as a proxy for viable cell number.

The test system of experiment [3] is Hek293T. The experiment is described as above. Particulars: Gynecologic cancer cell panel viability, ATPlite luminescence, 48 h, control line for the selectivity index; series mostly up to 57.5 µM. Summed up: as §1
Experiment [4] has as its system JEG-3. The experiment is described as above. Particulars: Gynecologic cancer cell panel viability, ATPlite luminescence, 48 h; series mostly up to 57.5 µM. The procedure, abridged:
as §1

Experiment [5] has as its system OV90. Described as above. Particulars: Gynecologic cancer cell panel viability, ATPlite luminescence, 48 h; series mostly up to 57.5 µM. The procedure, abridged: as §1
The subject of experiment [6] is PA-1. Described as above. The conditions noted are these: Gynecologic cancer cell panel viability, ATPlite luminescence, 48 h; series mostly up to 57.5 µM. The procedure, abridged:
as §1

Experiment [7] deals with SKOV3. The experiment is described as above. The conditions noted are these: Gynecologic cancer cell panel viability, ATPlite luminescence, 48 h; series mostly up to 57.5 µM. The procedure, abridged: as §1
The subject of experiment [8] is Tov-21-G. Described as above. Particulars: Gynecologic cancer cell panel viability, ATPlite luminescence, 48 h; series mostly up to 57.5 µM. Summed up: as §1
The test system of experiment [9] is Tov112D. Described as above. The conditions noted are these: Gynecologic cancer cell panel viability, ATPlite luminescence, 48 h; series mostly up to 57.5 µM. Summed up: as §1
Experiment [10] can be described thus: Drug repurposing screens with cells derived from glioblastoma tumor samples (AID 1345199). For activity, negative = cell killing: % is set by controls: 0 for no effect and ±100 for the full control effect. Note: nearly all actives have a fitted effect of over 40% in size. Note: potency is the fitted concentration of half-maximal effect. The conditions noted are these: GBM patient neurospheres viability, ATP luminescence, 48 h. The procedure, abridged:
(§2)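 Four patient lines of CD133+ GBM neurospheres were screened at several concentrations; hits were retested in those lines plus three slower-growing GBM lines, using 48-hour treatment and ATP-based viability.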

The test system of experiment [11] is astro. The experiment is described as above. Particulars: viability, ATP luminescence, 48 h; series mostly up to 45.9 µM. The procedure, abridged:
as §2

Experiment [12] addresses Nuclear receptor subfamily 1 group I member 2 (Rattus norvegicus) (UniProt Q9R1A7). The experiment is described as follows: qHTS assay for small molecule activators of the rat pregnane X receptor (rPXR) signaling pathway (AID 651751; call rule not given here; note: 0% is about no effect). Particulars: rPXR reporter cells, luciferase (One-Glo), 24 h.
Experiment [13] in a line: qHTS assay for small molecule activators of the human pregnane X receptor (PXR) signaling pathway (AID 720659; call rule not given here; note: 0% is about no effect).
Experiment [14] in a line: qHTS assay to identify inhibitors of the type 1 interferon - major histocompatibility complex class I in skeletal muscle: Counter screen cell viability and HiBit confirmation (AID 1347412). Note: % is set by controls: 0 for no effect and ±100 for the full control effect; nearly all actives have a fitted effect of over 60% in size. Particulars: iHSKM muscle cells + IFN-b, HiBiT or CellTiter-Glo, 24 h; Potency: HiBiT; Viability, at 45.9 µM (top of the series). Summed up: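 After 24 h with human IFN-beta (4 ng/ml) and compound titrations (top 46 uM final, 1:3, 12 points), HLA-B HiBit myoblasts were lysed for either Nano-Glo HiBiT luminescence or CellTiter Glo viability on paired plates.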

Where [15] appears, read: at 45.9 µM (top of the series), tumour line B.
[16] abbreviates: at 45.9 µM (top of the series), tumour line D.
Where [17] appears, read: at 46 µM (top of the series), tumour line A.
Setting [18] is: at 21.2 µM (top of the series), tumour line B.

Unmarked numbers belong to inactive results. Inconclusive results are not listed. Calls of active or inactive are those of the source. Unless noted, calls come from the whole dose curve; as a rule, active = well fitted curve in the direction sought with a large enough effect; inconclusive = small, poorly fitted or top-dose-only effect, or another doubt; inactive = no such curve, though single readings can be large; an effect the other way counts as inactive or inconclusive.

Nuclear receptor subfamily 1 group I member 2 (Rattus norvegicus), sequence (Q9R1A7 whole entry, looked up): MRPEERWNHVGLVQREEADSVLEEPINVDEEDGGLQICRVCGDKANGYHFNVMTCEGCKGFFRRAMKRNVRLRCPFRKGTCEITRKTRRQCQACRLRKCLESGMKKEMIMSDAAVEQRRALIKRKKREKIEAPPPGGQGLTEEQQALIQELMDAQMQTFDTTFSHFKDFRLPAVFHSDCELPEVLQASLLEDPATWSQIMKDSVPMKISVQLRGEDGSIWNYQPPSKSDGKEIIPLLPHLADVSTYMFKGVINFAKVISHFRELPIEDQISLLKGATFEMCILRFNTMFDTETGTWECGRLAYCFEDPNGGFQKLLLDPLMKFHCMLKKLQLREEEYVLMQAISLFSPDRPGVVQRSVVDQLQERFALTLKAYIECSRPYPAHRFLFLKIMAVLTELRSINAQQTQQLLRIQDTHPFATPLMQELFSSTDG

For `Cc1ccc(S(=O)(=O)N[C@@H](CCCCN)C(=O)CCl)cc1`, the Potency entry in experiment [1], in experiment [2], in [3], in [4], in [5] and in [6] was “inactive” in each case. Also, the Potency entry in experiment [7], in experiment [8], in experiment [9] and in experiment [11] was “inactive” in each case. Further, in [10] (setting [15]), the activity, negative = cell killing was -22.5%.

`NCCc1cc(O)c(O)cc1O`: the Potency entry in experiment [1], in [2], in experiment [3], in experiment [5], in experiment [6] and in experiment [7] was “inactive” each time. In addition, the Potency result in experiment [8] and in experiment [9] was “inactive” throughout. In addition, the values for the activity, negative = cell killing in experiment [10] (setting [15]) and in [10] (setting [16]) were -19% and -22%, respectively.

For the compound `CCN(CC)C(=O)N[C@@H]1C=C2c3cccc4[nH]cc(c34)C[C@@H]2N(C)C1`, the Potency entry in [1], in experiment [2], in experiment [3], in experiment [5], in experiment [6] and in experiment [7] was “inactive” each time. Besides, the Potency result in experiment [8] and in experiment [9] was “inactive” each time. The activity, negative = cell killing was -7.53% in [10] (setting [15]) and -22.7% in experiment [10] (setting [16]).

As to `CCN(CC)CCOC(=O)C(O)(c1ccccc1)c1ccccc1`, the Potency result in [1], in experiment [2], in [3], in [5], in experiment [6] and in experiment [7] was “inactive” in each case. Besides, the Potency entry in [8] and in experiment [9] was “inactive” throughout. Further, the figures for the activity, negative = cell killing in experiment [10] (setting [15]), in experiment [10] (setting [16]) and in [10] (setting [17]) were -7.05%, -0.674% and -16.9%, respectively.

Turning to `CC(CCc1ccccc1)NC(C)C(O)c1ccc(O)cc1` (configuration not stated), the Potency entry in experiment [1], in [2], in experiment [3], in [4], in experiment [7] and in experiment [8] was “inactive” in each case. Further, in experiment [9], the Potency entry is “inactive”. Also, the values for the activity, negative = cell killing in experiment [10] (setting [15]) and in [10] (setting [16]) were -9.92% and 2.61%, respectively. Further, the Potency in experiment [10] (tumour line A) is 14.1 µM (active).

Regarding `COc1ccc(C(CN(C)C)C2(O)CCCCC2)cc1` (configuration not stated), the Potency entry in experiment [1], in experiment [2], in experiment [3], in experiment [5], in experiment [6] and in experiment [7] was “inactive” in each case. Further, the Potency result in experiment [8] and in experiment [9] was “inactive” throughout. In addition, the figures for the activity, negative = cell killing in experiment [10] (setting [15]), in experiment [10] (setting [16]) and in [10] (setting [17]) were -10.5%, 1.59% and -20%, respectively.

For the compound `NCC(O)c1ccc(O)cc1` (configuration not stated), the Potency result in experiment [1], in experiment [2], in [3], in [4], in experiment [5] and in [6] was “inactive” throughout. Besides, the Potency result in experiment [7], in experiment [8] and in experiment [9] was “inactive” throughout. Besides, the activity, negative = cell killing in experiment [10] (setting [15]) is -12.4%; in [10] (setting [16]), -9.81%. Besides, the max response in [12] was 2.53%. Besides, the compound was called inactive in experiment [13].

Turning to `Nc1ccncc1`, the Potency result in [1], in experiment [2], in [3], in experiment [5], in [6] and in [7] was “inactive” each time. Besides, the Potency entry in experiment [8] and in experiment [9] was “inactive” in each case. The activity, negative = cell killing is -0.63% in experiment [10] (setting [15]), -4.86% in [10] (setting [16]) and -29.8% in [10] (setting [17]). The max response in experiment [12] is -1.96%. The outcome in [13] was inactive.

`Oc1ccccc1-c1ccccc1`: the Potency entry in [1], in [2], in [3], in [5], in [6] and in experiment [7] was “inactive” in each case. Further, the Potency entry in experiment [8], in experiment [9] and in experiment [11] was “inactive” in each case. The activity, negative = cell killing in experiment [10] (setting [15]) is -14.5%; in experiment [10] (setting [16]) it was -15.4%; in [10] (setting [17]) it was -19.2%. Also, the max response in experiment [12] was -0.588% [middle of 4 runs].

`c1ccc(C2CC2)c(OCC2=NCCN2)c1`: the Potency result in [1], in experiment [2], in [3], in [4], in experiment [5] and in experiment [7] was “inactive” in each case. Moreover, the Potency entry in experiment [8], in experiment [9] and in experiment [11] was “inactive” each time. Besides, the activity, negative = cell killing was -20.7% in [10] (setting [15]) and -19.1% in experiment [10] (setting [16]). Also, the Potency in experiment [10] (tumour line A) was 11.2 µM (active).

In the case of `O=c1oc2ccccc2c(O)c1C(CC(O)c1ccc(-c2ccc(Br)cc2)cc1)c1ccccc1` (configuration not stated), the Potency entry in experiment [1], in experiment [2], in experiment [3], in experiment [4], in experiment [5] and in experiment [6] was “inactive” in each case. Besides, the Potency result in experiment [7], in experiment [8] and in experiment [9] was “inactive” throughout. Further, the activity, negative = cell killing in experiment [10] (setting [15]) was -19.7%. In addition, the max response in experiment [12] was -13.3%. Besides, the compound was called inactive in [13].

For the compound `COC[C@H]1OC(=O)c2coc3c2[C@@]1(C)C1=C(C3=O)C2CCC(=O)[C@@]2(C)C[C@H]1OC(C)=O` (some centres not stated), the Potency result in [1], in experiment [2], in [3], in [4], in [5] and in experiment [8] was “inactive” throughout. In addition, the Potency entry in experiment [9] and in experiment [14] was “inactive” in each case.

In the case of `COc1ccc(C(=O)c2c(C)n(CCN3CCOCC3)c3ccccc23)cc1`, the Potency result in experiment [1], in experiment [2], in [3], in experiment [4], in experiment [5] and in [6] was “inactive” each time. Moreover, the Potency entry in [8], in [9] and in experiment [11] was “inactive” each time. The activity, negative = cell killing in experiment [10] (setting [15]) was -14.8%; in [10] (setting [16]), -16%.

Take `C[C@]12CC[C@H]3[C@@H](CCC4=CC(=O)CC[C@@H]43)[C@@H]1CC[C@@H]2OC(=O)CCc1ccccc1`: the Potency entry in experiment [1], in [3], in experiment [4], in experiment [5], in experiment [7] and in [8] was “inactive” throughout. In addition, in experiment [9], the Potency entry is “inactive”. In addition, the Potency in [2] was 3.55 µM (active).

With `O=C1CC[C@@]2(O)[C@H]3Cc4ccc(O)c5c4[C@@]2(CCN3CC2CC2)[C@H]1O5`, the Potency entry in experiment [1], in experiment [2], in experiment [3], in experiment [5], in experiment [6] and in experiment [7] was “inactive” throughout. The Potency result in experiment [8], in [9] and in experiment [11] was “inactive” in each case. The activity, negative = cell killing in experiment [10] (setting [15]) was 1.04%; in experiment [10] (setting [16]), -3.21%.

Regarding `CCC(C(N)=O)N1CCCC1=O` (configuration not stated), the Potency entry in [1], in experiment [2], in experiment [3], in experiment [4], in experiment [5] and in experiment [6] was “inactive” throughout. Further, the Potency entry in experiment [8], in experiment [9] and in experiment [11] was “inactive” each time. Also, the activity, negative = cell killing in experiment [10] (setting [15]) is -7.31%; in [10] (setting [16]), -6.8%; in experiment [10] (setting [17]), -24.9%.

`Cn1cc(C2=C(c3cn(C4CCN(Cc5ccccn5)CC4)c4ccccc34)C(=O)NC2=O)c2ccccc21`: the Potency entry in experiment [1], in experiment [2], in experiment [3], in experiment [5], in [6] and in experiment [7] was “inactive” throughout. Besides, the Potency result in experiment [8] and in experiment [9] was “inactive” each time. Further, the activity, negative = cell killing in experiment [10] (setting [15]) was 31.3%. Also, the Potency was 2.51 µM (active) in experiment [10] (tumour line A) and 20 µM (active) in [10] (tumour line D).

`NCC(CC(=O)O)c1ccc(Cl)cc1` (configuration not stated): the activity change, negative = cytotoxicity was 4.42% [at 0.462 µM] in experiment [1]; 8.44% [at 0.462 µM] in [2]; -3.58% [at 0.462 µM] in experiment [3]; 19.2% [at 0.462 µM] in experiment [5]; 5.78% [at 0.462 µM] in [6]; 1.02% [at 0.462 µM] in experiment [7]. Also, the activity change, negative = cytotoxicity was 5.93% [at 0.462 µM] in experiment [8] and -1.06% [at 0.462 µM] in experiment [9]. Moreover, the results for the activity, negative = cell killing in experiment [10] (setting [15]), in [10] (setting [16]) and in experiment [10] (setting [17]) were -0.559%, -15.2% and -26.1%, respectively. Moreover, in [11], the Potency entry was “inactive”.

As for `Clc1ccc(CCC(Cn2ccnc2)Sc2c(Cl)cccc2Cl)cc1` (configuration not stated), the activity, negative = cell killing in [10] (setting [18]) was -25.1%.

Take `CN(C)[C@@H]1C(=O)C(C(N)=O)=C(O)[C@@]2(O)C(=O)C3=C(O)c4c(O)cccc4[C@@](C)(O)[C@H]3C[C@@H]12`: the activity, negative = cell killing is -16.2% in [10] (setting [18]) and -21.5% in experiment [10] (at 21.2 µM (top of the series), tumour line D).

These data come from PubChem BioAssay (NCATS).
